ELG1 genotox: qHTS screen for small molecules that induce genotoxicity in human embryonic kidney (HEK293T) cells expressing luciferase-tagged ELG1; HEK293T ELG1-luciferase reporter, luminescence, 16 h; Potency, µM (highest dose often 46 µM), without a hit: top-dose activity change, positive = activation, most hits filed as activators; hit rate 1.3% among 330,000; note: % of control where 0% means no effect; nearly all actives have a fitted effect of over 60% in size
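ELG1-luciferase HEK293T cells, 2,000/well; compound pinned in; 16 hr, 37 °C, 5% CO2; ONE-Glo, 30 min RT; luminescence on CCD imager.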
NPC1 prom act: qHTS Assay for NPC1 Promoter Activators; Huh7 NPC1 promoter luciferase reporter, 24 h; Potency, µM (top dose mostly 9.22 µM), without a hit: at the highest dose activation, most hits filed as activators; hit rate 2.4% among 320,000; note: % of control where 0% means no effect; nearly all actives have a fitted effect of over 60% in size
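Huh7 cells stably carrying NPC1 promoter–luciferase, plated in Opti-MEM with 10% FBS for 2 h, were exposed to compound in DMSO for 24 h at 37 °C; luciferase reagent was added for 10 min and luminescence read.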
KinaseGlo FLuc: Counterscreen for Luciferase (Kinase-Glo TM) Inhibition | Kinase-Glo luciferase, ATP luminescence, 8 min | Potency, µM (doses to about 38.3 µM), inactives show at the highest dose activity change, negative = inhibition, usual class: inhibitors | Luciferin 4-monooxygenase (Photuris pensylvanica), Q27757 | hit rate 0.28% among 200,000; note: % is set by controls: 0 for no effect and ±100 for the full control effect; nearly all actives have a fitted effect of over 60% in size
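Kinase-Glo luciferase light output from ATP and luciferin was measured with 10 uM ATP, within the enzyme's linear range. Buffer: 50 mM imidazole pH 7.2, 50 mM KCl, 7 mM MgCl2, 0.01% Tween 20, 0.05% BSA; luminescence read after 8 min at ambient temperature.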
Rab9 prom act: qHTS Assay for Rab9 Promoter Activators; Huh7 Rab9 promoter-luciferase reporter, luminescence, 24 h; Potency, µM (highest dose often 9.22 µM), without a hit: top-dose activation, negative = inhibition, hits mostly activators; hit rate 2.8% among 320,000; AID 485297, 2010; note: % of control where 0% means no effect; nearly all actives have a fitted effect of over 60% in size
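Measured in stably transfected Huh7 cells bearing a Rab9 promoter–luciferase construct: 24 h compound treatment at 37 °C, followed by luminescence detection.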
SMN2 splice enh: qHTS Assay for Enhancers of SMN2 Splice Variant Expression. HEK293 SMN2-luciferase splicing reporter, luminescence, 30-36 h. Potency, µM (series often up to 46.1 µM), for the others: at the top dose activity change, positive = activation, actives largely listed as activators. hit rate 2.8% among 210,000; note: % of control where 0% means no effect; nearly all actives have a fitted effect of over 55% in size
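HEK293 cells carry an SMN2 minigene-luciferase reporter in which exon 7 inclusion puts luciferase in frame. Cells were seeded at 2000 cells/well, attached for 10-12 hours, then exposed to compounds for 30-36 hours at 37C before ONE-Glo luminescence.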
FLuc counter: qHTS profiling assay for firefly luciferase inhibitor/activator using purifed enzyme and Km concentrations of substrates (counterscreen for miR-21 project); hit rate 6.9% among 360,000; Luciferin 4-monooxygenase (Photinus pyralis), P08659; purified FLuc, Km substrates, luminescence inhibition; Potency, µM (doses to about 57.5 µM), inactives show top-dose activity change, negative = inhibition, actives largely listed as inhibitors; AID 588342, 2011;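 note: plate controls were vehicle for no effect and reference inhibitor for full effect; nearly all actives have a fitted effect of over 55% in size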
Target sequence (P08659 whole entry, looked up): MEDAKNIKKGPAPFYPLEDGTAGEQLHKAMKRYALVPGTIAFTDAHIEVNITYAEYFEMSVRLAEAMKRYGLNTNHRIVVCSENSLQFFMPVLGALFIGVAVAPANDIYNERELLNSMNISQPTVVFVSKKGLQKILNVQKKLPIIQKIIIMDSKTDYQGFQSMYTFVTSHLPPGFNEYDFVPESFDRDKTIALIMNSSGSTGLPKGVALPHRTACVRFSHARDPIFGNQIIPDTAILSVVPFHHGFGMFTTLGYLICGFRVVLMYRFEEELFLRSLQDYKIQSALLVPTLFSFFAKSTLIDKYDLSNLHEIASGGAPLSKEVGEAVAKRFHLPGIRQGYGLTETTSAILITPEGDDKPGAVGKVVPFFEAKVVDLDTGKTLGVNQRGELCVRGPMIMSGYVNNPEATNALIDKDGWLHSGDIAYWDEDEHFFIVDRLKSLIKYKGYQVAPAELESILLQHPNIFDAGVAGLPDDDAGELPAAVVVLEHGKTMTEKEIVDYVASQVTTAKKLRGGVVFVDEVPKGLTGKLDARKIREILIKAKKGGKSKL
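Purified P. pyralis luciferase, 10 nM final, with Km-level 10 uM D-luciferin and 10 uM ATP in 50 mM Tris acetate pH 7.5, 10 mM Mg acetate, 0.01% Tween-20, 0.05% BSA; 6-point qHTS titration about 60 µM downward; luminescence read.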
Active calls of the source: *; ? = inconclusive; / = no result shown. A selection: hits, their analogues and other compounds. The true share with any hit is near 7.5%. Calls come from the whole dose curve; as a rule, active = well fitted curve in the direction sought with a large enough effect; inconclusive = small, poorly fitted or top-dose-only effect, or another doubt; inactive = no such curve, though single readings can be large; an effect the other way counts as inactive or inconclusive. Potency is the fitted concentration of half-maximal effect.

SMILES	ELG1 genotox	NPC1 prom act	KinaseGlo FLuc	Rab9 prom act	SMN2 splice enh	FLuc counter
CCOC(=O)c1cc2c(nc1N)CC(C)(CC)OC2 (stereo unspecified)	13µM*	?	-4%	3.2µM*	?	?
CC(C)C1Oc2ccccc2N(CC(=O)N2CCOCC2)C1=O (stereo unspecified)	5%	-2%	/	4%	/	0%
Cc1ccc(NS(=O)(=O)c2ccc(C(=O)NCc3cccnc3)cc2)cc1	?	17%	/	7%	/	21µM*
CCCc1ccc(C(=O)O/N=C(\N)c2ccccn2)cc1	0.41µM*	-20%	/	-22%	/	0.067µM*
O=C(NCCc1ccccc1)c1ccc2c(c1)OCCO2	?	0.016µM*	/	0.0032µM*	/	0.13µM*
O=C(Nc1ccc(N=Nc2ccccc2)cc1)c1cccc(Cl)c1	10%	5%	-1%	0%	17%	-1%
O=C(Cc1c(F)cccc1Cl)Nc1nc2ccccc2s1	9%	20%	1%	?	-6%	27µM*
Cc1ccccc1C(=O)Nc1ccc2c(c1)OCCO2	1.8µM*	0.5µM*	/	0.4µM*	/	2.4µM*
CC(C)CC(=O)Nc1cccc(-c2csc(-c3ccccc3)n2)c1	-2%	0%	0%	15%	?	?
COc1cccc(OCC(=O)NNC(=O)C(=O)Nc2ccc(OC)cc2OC)c1	-7%	-1%	/	7%	/	?
Cc1occc1C(=O)NCCc1cccc(Cl)c1	?	?	-9%	4µM*	?	21µM*
C=CCN=C1S/C(=C\c2ccc(N(C)C)cc2)C(=O)N1CC=C	6%	18%	/	?	/	21µM*
S=c1cnc2ccccc2[nH]1	-4%	-4%	4%	-6%	26%	?
Cc1ccc(/C=N/NC(=O)c2nnn(-c3nonc3N)c2-c2cccs2)cc1	0%	-2%	/	1%	/	9.5µM*
O=C(N[C@H]1/C=C\[C@@H](O)CCCC1)OCc1ccccc1	15µM*	/	/	/	/	/
CCCOc1ncnc2c1[nH]c1ccc(OC)cc12	?	1.1µM*	/	0.56µM*	/	2.4µM*
Nc1c(-c2n[nH]c(=S)n2-c2ccc(Cl)cc2Cl)cnn1-c1ccccc1	0%	-2%	/	-2%	/	2%
Cn1c(SCc2ccc(C#N)cc2Cl)nc2ccccc21	21µM*	2.2µM*	-12%	3.5µM*	14µM*	6µM*
Cc1ccc(C)c(N2C(=N)S/C(=C\c3ccc(-c4ccccc4C(=O)O)o3)C2=O)c1	2%	2%	5%	-2%	12%	?
Cc1ccc(NC(=O)C2Cc3ccccc3O/C2=N\O)cc1C (stereo unspecified)	?	28%	/	?	/	-12%
O=C1NC(=Nc2ccccc2)S/C1=C\C=C\c1ccco1	?	11%	-15%	21%	14µM*	19µM*
CCS(=O)(=O)Nc1cc(-c2cn3ccc(C)cc3n2)ccc1C	/	/	/	/	?	12µM*
COc1cc(C=C2C(=O)c3ccccc3C2=O)cc(OC)c1OC	?	-9%	0%	1%	-21%	?
c1ccc(Nc2nc(-c3cccnc3)cs2)nc1	?	1µM*	-22%	0.56µM*	11µM*	1.5µM*
CC(=O)c1ccc(S(=O)(=O)Nc2cccc(-c3ccc(N4CCOCC4)nn3)c2)cc1	2%	?	/	?	/	2.7µM*
SMILES	ELG1 genotox	NPC1 prom act	KinaseGlo FLuc	Rab9 prom act	SMN2 splice enh	FLuc counter
COc1ccc(CNC(=O)c2sc3nc4c(c(C(F)(F)F)c3c2N)CCC4)cc1OC	4%	0%	12%	-5%	-76%	21µM*
O=[N+]([O-])c1cc(Cl)cc(/C=N/Nc2nc3ccccc3s2)c1O	0%	-2%	-7%	-7%	/	?
Cc1ccc(CNC(=O)C2CCN(C(=O)c3ccc(-n4ccc5ccccc54)s3)CC2)cc1	/	/	/	/	/	3%
COc1ccc(/C=N/Nc2nnc(Cc3ccccc3)c(=O)[nH]2)cc1OC	14%	?	/	26%	/	1.7µM*
Cc1ccc(-n2ncc3c(SCc4ccccc4)ncnc32)cc1	?	4µM*	3%	?	11µM*	11µM*
CCOC(=O)C1CCN(C(c2cccc(F)c2)c2c(O)cc(C)n(CCOC)c2=O)CC1 (stereo unspecified)	/	/	/	/	/	-2%
Cc1ccc(Nc2nnc(SC3CCOC3=O)s2)cc1 (stereo unspecified)	3%	7%	1%	-3%	14%	17µM*
O=C(/C=C/c1cccc(F)c1)N1CCc2ccccc21	1.8µM*	1.1µM*	?	0.63µM*	2.5µM*	0.85µM*
O=[N+]([O-])c1ccc2nc(-c3ccccc3[N+](=O)[O-])[nH]c2c1	-12%	1%	-4%	12%	-5%	?
O=C(NCC(c1ccco1)S(=O)(=O)c1cccs1)c1ccc(Cl)cc1 (stereo unspecified)	/	/	/	/	/	-3%
Cc1nc2ccccc2c(=O)n1-c1ccc(F)c(NS(=O)(=O)c2ccccc2F)c1	4%	-3%	/	-1%	/	-1%
CCCCCC(=O)Nc1ccc(-c2csc(C)n2)cc1	3%	20%	-3%	?	?	15µM*
Cc1ccc(CNC(=O)CSc2nnc3n2CCCCC3)cc1	1%	0%	/	0%	/	1%
Oc1ccc(Nc2nc(-c3ccc(O)cc3)cs2)cc1	8.2µM*	1%	-1%	-1%	22µM*	7.6µM*
COC(=O)c1sccc1NC(=O)Nc1ccc(F)cc1F	4%	-3%	/	2%	/	21µM*
O=C(OCC(=O)N1CCN(C(=O)c2ccco2)CC1)c1cc(-c2ccc(Cl)c(Cl)c2Cl)nc2ccccc12	-5%	1%	2%	4%	-9%	-12%
O=C(O)C1CC(=O)N(c2ccc(OCc3ccccc3Cl)cc2)C1 (stereo unspecified)	2%	3%	2%	2%	6%	?
Brc1ccc(C2=Nn3cnnc3SC2)cc1	0%	-2%	/	1%	/	0%
Cc1cc(C(=O)N/N=C/c2cccc(Cl)c2Cl)no1	21µM*	?	-4%	?	20%	11µM*
CCOc1ccc(S(=O)(=O)N2CCCCC2)cc1NC(=O)CN1C(=O)NC(C)(C2CC2)C1=O (stereo unspecified)	-3%	0%	/	2%	/	/
COc1cccc(CNc2ccccc2O)c1OCc1ccccc1F	-7%	-5%	0%	-9%	4%	-2%
O=c1nc2ccccc2c2n1C[C@H](CN1CCN(c3ccccc3)CC1)N2	/	/	-1%	/	/	/
O=C(c1cc(-c2ccccc2)on1)N1CCCCCC1	2.3µM*	1.4µM*	/	3.5µM*	/	9.5µM*

Source: PubChem (National Center for Advancing Translational Sciences (NCATS))
